Measured values from PubChem BioAssay (Tox21).
The source made the active and inactive calls. Calls follow the shape of the dose curve; as a rule, active = well fitted curve in the direction sought with a large enough effect in the repeat runs; inconclusive = weak or mixed curves; inactive = flat fitted curve, though single readings scatter.

Experiment: qHTS assay to test for compound auto fluorescence at 535 nm (green) in HEK293 cells (AID 720680)
Settings: green autofluorescence 485/535 nm; series mostly up to 91.3 µM; fluorescence, % of fluorescein: at the top concentration
Excerpt: U.S. Tox21 Program National Center for Advancing Translational Sciences [NCATS] NIH Chemical Genomics Center [NCGC] U.S. Environmental Protection Agency [EPA] National Institutes of Environmental Health Sciences [NIEHS] National Toxicology Program [NTP] U.S. Food and Drug Administration [FDA] Tox21 Assay Overview: Compound auto fluorescence often interferes with screening of the compound library against various biological targets and signaling pathways. Some of these compounds may have fluorophoric properties. Such properties may interfere with the assay outputs resulting in false positives and/or negatives. To decrease such complications and ensure the compound activities are relevant in terms of biological response, the Tox21 10K compound library was screened for auto fluorescence. From the fluorophores used as reporter signals in our screening assays, the auto fluorescence equivalencies of compounds against three fluorophores have been evaluated: Triamterene, Fluorescein and Rose Bengal sodium for blue, green and red fluorescence, respectively. The fluorescence intensities were measured using Excitation/Emission wavelengths at 405/460nm, 485/535nm and 540/590nm for blue, green and red labels, respectively. This assay includes the green fluorescence data.
Tox21 Assay Protocol Summary: 2,000 HEK293 cells in 5 uL of culture medium containing 10% dialyzed FBS per well were dispensed into black wall/clear bottom 1536-well plates using a Multidrop Combi Dispenser (Thermo Scientific). The assay plates were incubated for 4-5 hr at 37C to allow cell attachment to the well bottom, followed by the transfer of 23 nL compound or DMSO vehicle by a pintool work station (Kalypsys, San Diego, CA). After the assay plates were incubated overnight at 37C and 5% CO2, fluorescence intensities in the assay plates were measured by an Envision (PerkinElmer, Shelton, CT) plate reader using three labels for measuring blue, green and red fluorescence at […] 460, 535 and 590nm respectively.
% is scaled to controls: 0 for no effect and ±100 for the full control effect.

Structure (SMILES) | fluorescence, % of fluorescein | outcome
COc1cc(C(=O)OC(COCCC(C)C)CN2CCOCC2)cc(OC)c1OC (stereo not given) | 0.0441% [at 46 µM] (inactive) | 
COc1c(N2CCNC(C)C2)c(F)cc2c(=O)c(C(=O)O)cn(C3CC3)c12 (stereo not given) | -0.0679% [at 46 µM] (inactive) | 
OCCc1ccccn1 | -0.222% (inactive) | 
CN1CCC(=C2c3ccccc3CCc3cccnc32)CC1 | 0.0357% [at 46 µM] (inactive) | 
Nc1ccn([C@@H]2O[C@H](CO)[C@@H](O)C2O)c(=O)n1 (stereo not given in full) |  | inactive
OCCCCCO | -0.035% [at 95.7 µM] (inactive) | 
CC1=NS(=O)(=O)c2cc(Cl)ccc2N1 | -0.0022% [at 46 µM] (inactive) | 
CCC(C)(CN(C)C)OC(=O)c1ccccc1 (stereo not given) | -0.0159% [at 18.6 µM] (inactive) | 
COC(=O)Nc1ccc(Cl)c(Cl)c1 | 0.0174% (inactive) | 
CC[N+](CC)(CC(=O)Nc1c(C)cccc1C)Cc1ccccc1 (tested in a mixture with another compound) | 0.0921% (inactive) | 
CC(C)CC(C)(N)C#N (stereo not given) | 0.0459% [at 95.7 µM] (inactive) | 
CN(C)[C@@H]1C(=O)C(C(=O)NCN2CCCC2)=C(O)[C@@]2(O)C(=O)C3=C(O)c4c(O)cccc4[C@@](C)(O)C3C[C@@H]12 (stereo not given in full) |  | inactive
C=COC(=O)C(C)(CC)CCC(C)C (stereo not given) | 0.0116% (inactive) | 
CCCCc1ccc2c(n1)[C@@H](c1ccc(OC)cc1C[C@H](C)C(=O)O)[C@H](C(=O)O)[C@H]2c1ccc2c(c1)OCO2 | 0.0953% (inactive) | 
CCCCc1nc(Cl)c(CO)n1Cc1ccc(-c2ccccc2-c2nn[nH]n2)cc1 | -0.31% [at 46 µM] (inactive) | 
CN1CCN(c2cc3c(nn2)Oc2ccccc2N3C)CC1 | -0.004% [at 46 µM] (inactive) | 
CCC(C(=O)NC(=O)NC(C)=O)c1ccccc1 (stereo not given) | 0.0939% [at 46 µM] (inactive) | 
O=C(O)c1cc(C(=O)O)cc(C(=O)O)c1 | 0.0146% [at 95.7 µM] (inactive) | 
CN(C)CCN(C)CCN(C)C | 0.0194% (inactive) | 
COCCOC[C@H](CC1(C(=O)NC2CCC(C(=O)O)CC2)CCCC1)C(=O)Oc1ccc2c(c1)CCC2 (stereo not given in full) | 0.0536% (inactive) | 

Structure (SMILES) | fluorescence, % of fluorescein | outcome
Nc1ccn([C@@H]2O[C@H](CO)[C@@H](O)[C@@H]2O)c(=O)n1 | 0.113% (inactive) | 
CO[C@@]1(NC(=O)C(C(=O)O)c2ccc(O)cc2)C(=O)N2C(C(=O)O)=C(CSc3nnnn3C)CO[C@@H]21 (stereo not given in full) | 0.0617% [at 18.6 µM] (inactive) | 
CNC(=O)Nc1ccc(Cl)c(Cl)c1 | 0.026% (inactive) | 
CC(=O)c1cnccn1 | 0.082% [at 95.7 µM] (inactive) | 
Nc1ccn([C@@H]2O[C@H](CO)[C@@H](O)C2(F)F)c(=O)n1 | -0.0849% [at 46 µM] (inactive) | 
Cc1ccc(C(=O)c2ccc(CC(=O)O)n2C)cc1 | -0.0701% [at 18.6 µM] (inactive) | 
NO | 0.0129% [at 95.7 µM] (inactive) | 
CCCCCCCCCCCCCCCCCCO | -0.0004% [at 46 µM] (inactive) | 
CCCCS(=O)(=O)N[C@@H](Cc1ccc(OCCCCC2CCNCC2)cc1)C(=O)O | 0.0866% [at 46 µM] (inactive) | 
O=C(CO)[C@@H](O)[C@H](O)[C@H](O)CO |  | inactive
COc1cc(C(=O)NCc2ccc(OCCN(C)C)cc2)cc(OC)c1OC | -0.015% [at 18.6 µM] (inactive) | 
C=C(C)C(=O)OCCOCCOCCOCCOC(=O)C(=C)C | -0.0053% (inactive) | 
C[N+](C)(CCOc1ccccc1)Cc1cccs1 | 0.0042% [at 46 µM] (inactive) | 
CC1=NN(c2cccc(S(=O)(=O)O)c2)C(=O)C1 | -0.0672% (inactive) | 
Clc1cc(Cl)c(Cl)nc1Cl | -0.0931% (inactive) | 
O=C(c1ccccc1)C1(O)CCCCC1 | 0.0358% (inactive) | 
[O-][n+]1cccc(CO)c1 | -0.0096% [at 46 µM] (inactive) | 
COc1cc(-c2ccc(=O)[nH]n2)ccc1OC(F)F | -0.0259% [at 46 µM] (inactive) | 
C[N+]1(C)CCCC(OC(=O)C(O)(c2ccccc2)c2ccccc2)C1 (stereo not given) | -0.129% [at 18.6 µM] (inactive) | 
NC(=O)Cc1cccc2ccccc12 | -0.0846% (inactive) | 
